The values below come from PubChem BioAssay.

The test system of the assay is Human papillomavirus type 1a E7 protein (residues 1-88). The assay can be described thus: HPV1a E7 small-molecule binders, primary screen, biochemical, small-molecule microarray, residues 1-88, 635 nm (AID 1129). The following applies: small-molecule microarray binding, fluorescence 635 nm; higher = more signal.
In the case of `CCCCC(O)C1C=CC2C(=O)N(Cc3ccccc3)C(=O)C2N1n1cnnc1` (stereo unspecified), the composite z-score turned out to be 0.433.
To `COCCCNC(=O)[C@@]1(C)c2ccccc2C(=O)N(c2ccc(C)cn2)[C@H]1c1ccc(CO)cc1` belongs -0.454; to `CCCC=C(CCC)[C@@H](NS(=O)(=O)c1cccc2cccnc12)c1ccc(C(=O)OC)cc1`, 0.36.
To `COc1ccccc1CN1C(=O)c2ccccc2[C@](Cc2ccccc2I)(C(=O)NCCN2CCOCC2)[C@@H]1c1ccc(CO)cc1` belongs 1.18; to `C=C(COC)/C(=C/C[C@@H](OC(=O)c1ccncc1)c1cccc(OCCO)c1)c1cc(C(=O)OC)ccc1OC`, 0.942; to `C=CCNC(=O)[C@@H]1[C@H]2C(=O)O[C@H](c3ccccc3)[C@H](c3ccccc3)N2[C@H](c2ccc(O)cc2)[C@@]12C(=O)Nc1ccc(C#CCCO)cc12`, -0.756.
`COCCCNC(=O)[C@]1(Cc2ccccc2)N=C(c2ccc(OCCCO)cc2)O[C@@H]1c1ccccc1N=[N+]=[N-]` had a composite z-score of 1.22.
In turn, `COC(=O)C(CC#Cc1ccc2c(c1)[C@]1(C(=O)N2)[C@H](c2ccccc2OCCO)N2[C@H](c3ccccc3)[C@H](c3ccccc3)OC(=O)[C@H]2[C@@H]1C(=O)Nc1nc2ccccc2s1)C(=O)OC` gave a composite z-score of 1.21.
On to `CCOC(=O)C[C@H]1[C@H](OC(=O)c2cc3ccccc3oc2=O)[C@@H](NC(=O)c2ccc3ccccc3n2)c2cc(OCCCO)ccc2N1C(=O)c1ccc2ccccc2n1`, for which the composite z-score came to 0.784.
Consider `NCCCCCCNC(=O)[C@H]1C[C@H]2C(=O)N3CCC[C@H]3C(=O)N2[C@H]1c1ccc(O)cc1`, for which the composite z-score came to 0.609.
To `C=CCOC(=O)[C@@H]1[C@H]2C(=O)O[C@H](c3ccccc3)[C@H](c3ccccc3)N2[C@H](c2ccc(OCCOC(=O)[C@@H]3C[C@@H]4C(=O)N[C@@H](CCCCNC(C)=O)C(=O)N4[C@@H]3c3ccc(O)cc3)cc2)[C@@]12C(=O)Nc1ccc(I)cc12` belongs 1.21.
